# HepG2 tox: qHTS for Inhibitors of TGF-b: Cytotox Counterscreen | HepG2 CAGA-GFP viability, ATP luminescence, 18 h | Potency, µM (doses to about 46.1 µM), for inactives: at the highest dose activity change, negative = cytotoxicity, hits mostly cytotoxic | 0.76% of 410,000 active | AID 588856, 2011
#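 CellTiter-Glo luminescence gave cytotoxicity after 18 hours at 37 degrees C. The cells were HepG2 CAGA-GFP in 1% FBS DMEM, stimulated with 500 pg/mL TGF-beta after compound addition. %Activity was normalised to no-cell wells (complete cell-killing) and DMSO (no toxicity), and curves were fitted and classified.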
# ATXN2 expr inh: Primary qHTS for Inhibitors of ATXN expression; Potency, µM (doses to about 57 µM), for the others: at the top dose activity change, negative = inhibition, actives largely listed as inhibitors; HEK-293 ATXN2-luciferase reporter, luminescence, 24 h; AID 1745845, 2022; 0.72% of 360,000 active; note: % is set by controls: 0 for no effect and ±100 for the full control effect; nearly all actives have a fitted effect of over 55% in size
#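 qHTS (up to 57 uM final) was run with 24 h compound exposure of reporter cells at 37 °C. Each well was multiplexed: SteadyGlo luminescence measured ATXN2-luciferase expression after a fluorogenic Gly-Phe-AFC viability readout (25 uM final).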
# HTT ATP protect: qHTS Multiplex Assay to Identify Dual Action Probes in a Cell Model of Huntington: Cytoprotection (ATP) | AID 1471, 2008 | 0.14% of 230,000 active | Potency, µM (doses to about 56.4 µM), for inactives: cytoprotection (ATP increase), hits mostly activators | PC12 HTT-Q103 induced, cytoprotection, ATP luminescence, 40 h; note: % of control where 0% means no effect; nearly all actives have a fitted effect of over 45% in size
#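 Readout: ATPlite luminescence (ATP level). Model: stable PC12, inducible Htt exon1 Q103-GFP. Inducer: tebufenozide, 100 nM final. Compounds: dose series. No G418 in medium.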
# TGFb SMAD3 inh: qHTS for Inhibitors of TGF-b; 1.2% of 410,000 active; HepG2 CAGA-GFP TGF-b/SMAD3 reporter, GFP fluorescence, 18 h; TGF-beta stimulated, 500 pg/mL final; Potency, µM (top dose mostly 46.1 µM), without a hit: at the top dose activity, negative = inhibition, actives largely listed as inhibitors; AID 588855, 2011; note: % is set by controls: 0 for no effect and ±100 for the full control effect; nearly all actives have a fitted effect of over 65% in size
#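 HEPG2 CAGA-GFP, 1000 cells/well; 2 h settle, 37 C; cpd via pin tool; TGF-b 500 pg/mL final; 18 h, 37 C; GFP imaging ex488/em500-530; %Activity normalised to -TGF-b and +DMSO controls; CRC fit, curve class.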
# ATXN viability: Viability Counterscreen for Primary qHTS for Inhibitors of ATXN expression; S2 cells (HEK-293 line with an ATXN2-luciferase reporter) viability, CellTiter-Fluor protease fluorescence, 24 h; AID 651635, 2014; Potency, µM (titrated, usually from 56.7 µM), most hits filed as cytotoxic; 0.49% of 400,000 active; note: nearly all actives have a fitted effect of over 40% in size
# HTT aggregate: qHTS Multiplex Assay to Identify Dual Action Probes in a Cell Model of Huntington: Aggregate Formation (GFP) | PC12 HttQ103-GFP aggregates, Acumen cytometry, 40 h | 1.1% of 220,000 active | Potency, µM (series often up to 46.1 µM), for the others: top-dose activity change, negative = inhibition, actives largely listed as inhibitors; note: % is set by controls: 0 for no effect and ±100 for the full control effect; nearly all actives have a fitted effect of over 60% in size
#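 Using laser scanning cytometry, GFP-positive aggregates were counted after lysis of PC12 cells induced with 100 nM tebufenozide to express HTT exon 1 Q103–GFP. Compounds were tested in titration.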
# * hit, by the source's call; i = inactive; ? = inconclusive; . = no result shown; ! = repeats disagree; [ ] = remark or other dose. The list is not random: actives were taken first. Their share in the collection is about 2.8%. Calls come from the whole dose curve; as a rule, active = well fitted curve in the direction sought with a large enough effect; inconclusive = small, poorly fitted or top-dose-only effect, or another doubt; inactive = no such curve, though single readings can be large; an effect the other way counts as inactive or inconclusive. Potency is the fitted concentration of half-maximal effect.
SMILES,HepG2 tox,ATXN2 expr inh,HTT ATP protect,TGFb SMAD3 inh,ATXN viability,HTT aggregate
Cc1ccc(C(C)C)c(OCc2ccc(C(=O)N/N=C/c3ccc(O)cc3O)cc2)c1,-96%,10µM*,-33%[10 µM],?,?,?
Cc1ccc(C(=O)Nc2cccc(-c3nc(CNC(=O)C4CCCCC4)c(C)o3)c2)s1,.,.,.,.,i,.
CCN1CCCC1CNC(=O)c1ccc2c(c1)NC(=O)/C(=C\c1ccccc1Cl)S2 (stereo not drawn),-96%,.,.,?,i,.
COC(=O)C1=C(C(=O)OC)[C@@H]2N(C)c3ccc(OC)cc3[C@@]23C[C@@H](C(=O)OC)N(S(=O)(=O)c2ccc(C)cc2)C3=N1,.,.,5%[10 µM],.,.,.
CC(=O)OCC1OC(C#CCC2CCCCC2)C=CC1OC(C)=O (stereo not drawn),.,.,22%[10 µM],.,.,.
O=C1C=C(N2CCOCC2)c2ccccc2C1=O,5µM*,?,.,5µM*,25µM*,.
CCC(C(=O)Nc1ccc(C)c(Cl)c1)n1c(=O)c(-c2ccccc2NC(C)=O)nc2ccccc21 (stereo not drawn),-9%,?,.,13µM*,?,.
CN1OC[C@@H]2CN(Cc3ccccc3)[C@H](c3ccc(N4CCCCC4)cc3)C[C@@H]21,-35%,13%,.,?,i,.
Oc1ccc(/C=N/n2cc(-c3ccccc3)[nH]c2=S)cc1,-2%,5%,-33%,16%,i,1%
COc1ccc(NC(=O)C(=O)NCCC2CCCCN2S(=O)(=O)c2ccc(F)cc2)cc1 (stereo not drawn),4%,2.5µM*,.,-17%,i,.
CN(C)CCCN(C(=O)CCOc1ccccc1)c1nc2c(F)cccc2s1,11µM*,-32%,-176%,?,.,13µM*
COc1cccc(/C=N/n2c(C)nc3ccccc32)c1OC,-36%,12%,-31%[10 µM],3%,i,13µM*
CC(C)(C)c1cc(C(=O)NNc2cc(C(F)(F)F)ccc2Cl)n(Cc2ccccc2)n1,10µM*,?,10%[10 µM],11µM*,i,-8%[9.22 µM]
CCOc1ccc(-c2ccc(/C=C3/C(=N)N4C=CSC4=NC3=O)o2)c([N+](=O)[O-])c1,36%,25µM*,12%[10 µM],-4%,.,?
CCCN1C[C@@H](CSC)C[C@H]2c3cccc4[nH]cc(c34)C[C@@H]21,.,.,18%[1.9 µM],.,.,.
CCCCn1c(NC(=O)CC)c(C#N)c2nc3ccccc3nc21,0%,-7%,34%[10 µM],3%,i,-7%
O=C(C[n+]1ccnc2ccccc21)c1ccc(Br)cc1,-35%,.,.,?,.,.
Cc1ccc(S(=O)(=O)NCCc2csc(-c3ccc(Cl)cc3)n2)cc1,-36%,?,.,11µM*,i,.
CN1CCc2cc3c(cc2C(=O)Cc2ccc4c(c2C1)OCO4)OCO3,.,.,-32%[1.9 µM],.,.,.
COc1ccccc1-c1cc(C(F)(F)F)nc(S(=O)(=O)CCCC(=O)Nc2cc(OC)c(OC)c(OC)c2)n1,-15%,15%,.,2%,i,.
Nc1ccccc1NC(=O)c1ccc(CNC(=O)OCc2cccnc2)cc1,.,102%,.,.,.,.
Cc1cc(OCc2cccc(Cl)c2)c(C)cc1CN1CCOCC1,-18%,1%,1.1µM*,-1%,i,?
CCOC(=O)c1ccc(N2C(=O)c3[nH]nc(-c4ccc(C)cc4)c3C2c2ccc(O)cc2)cc1 (stereo not drawn),-53%,?,.,?,?,.
O=C(CNC(=O)c1ccccc1F)N/N=C/c1cc(Br)ccc1OC(=O)/C=C/c1ccco1,-17%,?,.,-27%,i,10µM*
CCCOc1cccc(C(=O)Nc2cc(-c3nc4ccccc4[nH]3)ccc2C)c1,-29%,?,.,?,20µM*,.
Cc1ccc(S(=O)(=O)NC(=O)c2ccccc2)cc1C(C)C,9%,-1%,2.8µM*,17%,i,?
COc1ccccc1OCCNS(=O)(=O)c1ccc2oc3ccccc3c2c1,-14%,-15%,6%[1.9 µM],?,i,?

# Screens from PubChem.
